Measurements taken from PubChem BioAssay AID1851 (National Center for Advancing Translational Sciences (NCATS), 2009).
Several values for one entry are separate records, joined by “and”; a condition that tells them apart may be missing. Equal entries are not always repeated. Hit rate of the full screen: of about 16,000 compounds, about 2,600 (16%) were called active. About 20% were inconclusive and are not listed. Calls follow the shape of the dose curve; as a rule, active = well fitted curve in the direction sought with a large enough effect; inconclusive = small, poorly fitted or top-dose-only effect, or effect the other way; inactive = no such curve, though single readings can be large or run the other way. These entries were drawn from the full list. The source holds several records for some structures; these can differ, active in one and inactive in another.

target: Cytochrome P450 2D6 (Homo sapiens) (UniProt P10635); assay: Cytochrome panel assay with activity outcomes; settings: recombinant CYP, pro-luciferin dealkylation, luminescence, p450-cyp2d6; series mostly up to 57.1 µM; activity, negative = inhibition: at the top concentration
Sequence (P10635 whole entry, looked up): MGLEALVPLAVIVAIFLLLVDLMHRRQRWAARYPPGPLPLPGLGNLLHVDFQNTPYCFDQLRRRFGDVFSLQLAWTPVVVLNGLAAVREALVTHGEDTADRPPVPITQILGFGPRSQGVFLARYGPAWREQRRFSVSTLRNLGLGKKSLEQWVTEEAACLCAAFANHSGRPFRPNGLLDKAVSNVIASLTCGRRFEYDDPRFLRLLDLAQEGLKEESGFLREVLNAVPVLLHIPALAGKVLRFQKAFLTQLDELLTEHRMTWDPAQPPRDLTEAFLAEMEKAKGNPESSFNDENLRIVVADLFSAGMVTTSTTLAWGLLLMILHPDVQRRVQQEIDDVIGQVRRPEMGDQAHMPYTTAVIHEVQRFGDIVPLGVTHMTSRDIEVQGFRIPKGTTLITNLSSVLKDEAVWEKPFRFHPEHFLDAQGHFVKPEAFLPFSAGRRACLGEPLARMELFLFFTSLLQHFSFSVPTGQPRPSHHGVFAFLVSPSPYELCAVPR
% is scaled to controls: 0 for no effect and ±100 for the full control effect.

| SMILES | activity, negative = inhibition | AC50 |
| --- | --- | --- |
| CC(C)NC(=O)COC(=O)c1cc(=O)[nH]c2ccccc12 | -3.79% (inactive) | – |
| COc1cc(CNCc2cccs2)cc(Br)c1OC | – | 0.0562 µM (active) |
| Cc1ccccc1-n1ncc2c(SCC(=O)N3c4ccccc4CC3C)ncnc21 (stereo not drawn) | -4.18% (inactive) | – |
| CC(C)(C)n1nc(-c2ccc(Cl)cc2)c2c(N)ncnc21 | 5.37% (inactive) | – |
| COc1cc(C(=O)Nc2ccc3c(c2)OCCO3)c(-n2cnnn2)cc1OC | -12.8% (inactive) | – |
| COc1cc2c(cc1OC)C(C(=O)Nc1ccc3c(c1)OCCO3)C(c1cccnc1)N(C)C2=O (stereo not drawn) | – | inactive |
| CC(C)Sc1cc(N2CCOCC2)nc(-c2ccc(Cl)cc2)n1 | 10.4% (inactive) | – |
| O=C1C[C@@H](O)[C@@H](O)[C@H]2[C@@H]3C(=O)N(C[C@@H]4CCCO4)C(=O)[C@@H]3CC[C@H]12 | 4.56% [at 11.4 µM] (inactive) and 6.17% [at 11.4 µM] (inactive) | – |
| O=C(NCCc1ccccn1)c1cc(C(=O)C2CCCCC2)c[nH]1 | -7.69% (inactive) | – |
| Cc1scc2c1N(C(=O)CN1CCN(C)CC1)c1ccccc1NC2=O | – | inactive and 5.01 µM (active) |
| CCOC(=O)c1sc2nc3c(cc2c1N)COC(C)(CC)C3 (stereo not drawn) | -25.5% (inactive) | – |
| CCOc1cc(-c2noc(N)c2C#N)cc(OCC)c1OCC | -9.64% (inactive) | – |
| c1ccc(-c2nc(-c3cccs3)[nH]c2-c2ccccc2)cc1 | -25.3% (inactive) | – |
| COc1cccc(-c2nccc(N(C)Cc3ccco3)n2)c1 | – | 1.26 µM (active) |
| CCCCn1c(SCc2c(C)noc2C)nc2cc(S(N)(=O)=O)ccc21 | -5% (inactive) | – |
| CCCOc1ccc(OCCNC2CCCC2)cc1 | – | 1.26 µM (active) |
| CCCN(CCC)C[C@@H]1CCCCN1CCNC(=O)N1c2ccccc2C(=O)Nc2cccnc21 | – | 2.51 µM (active) |
| O=C(CSc1nnc(CNc2ccc(F)cc2)o1)OC1CCCCC1 | -30.4% (inactive) | – |
| CC(C)NC(=O)N1CCCC2(CCN(C(=O)c3cc(C(F)(F)F)cc(C(F)(F)F)c3)CC2)C1 | -0.937% (inactive) | – |
| Cc1ccc(S(=O)(=O)/N=C2/NC(=O)/C(=C/c3cccnc3)S2)cc1 | -9.7% (inactive) | – |
| CN1CCN(CC(=O)N2c3ccccc3C(=O)Nc3cccnc32)CC1 | – | inactive and 31.6 µM (active) |
| Cc1ccc(S(=O)(=O)N/N=C/c2ccc(OC3CSC3)cc2)cc1 | 5.99% (inactive) | – |
| Cc1nc2cnc(N3CCOCC3)nc2n(C)c1=O | -3.65% (inactive) | – |
| CNC(=S)N1CCN(c2ccccc2OC)CC1 | 1.48% (inactive) | – |
| OCCNCCCOc1cccc(Cl)c1Cl | – | 0.158 µM (active) |

| SMILES | activity, negative = inhibition | AC50 |
| --- | --- | --- |
| N[C@@H](Cc1nn[nH]n1)C(=O)O | 7.47% [at 11.4 µM] (inactive) | – |
| COc1cccc(C(=O)N2N=C(c3cccc(OC)c3)CC2(O)C(F)(F)F)c1 (stereo not drawn) | -20.4% (inactive) | – |
| Cc1noc(C)c1C(=O)N1CCC2(CC1)CN(c1ccccc1)C2 | -7.99% (inactive) | – |
| COc1ccccc1CNC(=O)C1CC(=O)N(C2CCCC2)C1 (stereo not drawn) | 0.967% (inactive) | – |
| O=C(COc1ccccc1)Nc1ccc(-c2nnc(-c3ccco3)o2)cc1 | -15.7% (inactive) | – |
| COc1cc(COc2cc(N)c(Cl)cc2C(=O)CCC2CCN(CCNS(C)(=O)=O)CC2)cc(OC)c1 | – | 0.794 µM (active) |
| Cc1cccc(NC(=O)c2cc(=O)c3ccccc3o2)n1 | -8.7% (inactive) | – |
| O=C(CCl)Nc1ccc(Oc2cnc3ccccc3n2)cc1 | -6.66% (inactive) | – |
| Cc1cccc(OCCSCc2nc3ccccc3[nH]2)c1 | – | 0.282 µM (active) |
| CCCC(O)(CCC)C(=O)NN1CCCCC1 | 17.5% (inactive) | – |
| Cc1cc2c(nc1C)CCCN2C[C@@H](O)CN1CCN(C)CC1 | -5.57% [at 11.4 µM] (inactive) | – |
| CC(=O)Nc1ccc(S(=O)(=O)NCCc2ccc(F)cc2)cc1 | – | 15.8 µM (active) |
| COc1ccccc1CN1CCC2(CCNCC2)CC1 | – | 0.0316 µM (active) |
| Cc1ccc(NC(=O)C(C)N2C(=O)C3C4CC(C(Br)C4Br)C3C2=O)cc1 (stereo not drawn) | -6.68% (inactive) | – |
| CC1=NCC[N@@+]1(CCc1ccccc1)Cc1ccccc1 | – | 0.0501 µM (active) |
| CC(C)(C)OC(=O)COc1cc(OCC(=O)OC(C)(C)C)c2c(=O)cc(-c3ccccc3)oc2c1 | 4.28% (inactive) | – |
| C=C1CCO[C@@]2([C@H](O)[C@@](C)(O)CO)NC(=O)[C@]1(O)NC2=O | 9.37% [at 11.4 µM] (inactive) | – |
| COc1ccc(NC(=S)N2CCN(C/C=C/c3ccccc3)CC2)cc1OC | -18.6% (inactive) | – |
| COc1ccc(CSC2=C(C#N)C(=O)NC3(CCCCC3)S2)cc1 | -3.33% [at 11.4 µM] (inactive) | – |
| Cc1nc2ncnn2c(C)c1CCC(=O)NCCC1=CCCCC1 | -20.4% (inactive) | – |
| COc1cc(C(=O)OCC(=O)Nc2cc(C)on2)cc(OC)c1OC | -10.6% (inactive) | – |
| CC(C/C=N/NC(=O)COc1cc(Cl)ccc1Cl)c1ccccc1 (stereo not drawn) | – | 0.631 µM (active) |
| CO/N=C\[C@@H](NS(=O)(=O)c1ccc(C)cc1)[C@H](C)/C=C\CC(=O)OC | -13.5% [at 11.4 µM] (inactive) | – |
| N#Cc1cccc(-c2nc(NCc3ccccc3)c3ccccc3n2)c1 | – | 10 µM (active) |
| O=C(O)c1c(Br)c(Br)c(Br)c(Br)c1C1c2ccc(O)cc2Oc2cc(O)ccc21 | -6.23% [at 11.4 µM] (inactive) | – |

| SMILES | activity, negative = inhibition | AC50 |
| --- | --- | --- |
| C#C[C@]1(O)CC[C@@H]2[C@H]3CCc4cc(OC)ccc4[C@@H]3CC[C@@]21C | 0.842% [at 25.6 µM] (inactive) | – |
| Cc1ccc(N=Nc2c(=O)[nH]n3c(C)cc(C)nc23)cc1 | 25.6% (inactive) | – |
| C/C(CC(=O)NC1CCCC1)=N\NC(=O)Cc1cccs1 | 10.6% (inactive) | – |
| COc1ccc(-c2cc(C(F)(F)F)n3nc(C(=O)N4CCCCC4)cc3n2)cc1 | -17.1% (inactive) | – |
| NS(=O)(=O)c1ccc(NC(=O)Nc2cccc3ccccc23)cc1 | -5.78% [at 11.4 µM] (inactive) | – |
| COc1ccc(/C=N/NC(=O)c2cc(-c3ccc(C)cc3C)nc3ccccc23)cc1COC(C)=O | 1.39% (inactive) | – |
| O=C(N/N=C/c1cccc(Oc2ccccc2)c1)c1cccc(Br)c1 | -25.9% (inactive) | – |
| CCN1CCN(CCCNC(=O)C(NC(=O)C2CCC(C)CC2)C(C)C)CC1 (stereo not drawn) | 2.19% (inactive) | – |
| Cc1cc(C)c(C)c(S(=O)(=O)ON2C(=O)c3ccccc3C2=O)c1C | -29.2% (inactive) | – |
| O=C(N/N=C/c1ccc2c(c1)OCO2)/C(=C/c1ccc2c(c1)OCO2)NC(=O)c1ccccc1 | -19.8% (inactive) | – |
| O=C(c1cc(C(F)(F)F)cc(C(F)(F)F)c1)N1CCC2(CCCN(Cc3nccs3)C2)CC1 | 14.6% (inactive) | – |
| COc1ccc(C(=O)n2nc(-c3ccccc3)nc2SC)cc1 | -5.42% (inactive) | – |
| CSc1cc(C)nc(NC(C)=O)n1 | -5.56% (inactive) | – |
| Cc1ccc(C)c(NC(=O)c2ncn[nH]2)c1 | 8.78% (inactive) | – |
| COc1ccc(CNC(=O)/C=C/c2ccc(OCCCF)cc2)cc1 | -20.6% (inactive) | – |
| COc1ccccc1/C=N/NC(=O)CC(=O)Nc1ccc(Cl)c(Cl)c1 | – | 28.2 µM (active) |
| Cc1ccc(NC(=O)NCCCc2ccccc2)cc1 | -26.1% (inactive) | – |
| COC(=O)[C@@H]1CC[C@H](C)[C@@H](c2ccc(C)cc2)N1C(=O)c1ccc(/C=N\OC[C@@H](O)COCc2ccco2)cc1 | -0.0575% [at 11.4 µM] (inactive) | – |
| Cc1nn(Cc2c(F)c(F)c(F)c(F)c2F)c(C)c1NC(=O)c1cccc(COc2ccc(Cl)cc2)c1 | -24.2% (inactive) | – |
| Cc1ccc(-n2c(C)nnc2SCC(=O)N2CCc3ccccc3C2)cc1C | 0.438% (inactive) | – |
| COc1cccc2c(=O)c(C(=O)NCc3cccs3)c[nH]c12 | – | 12.6 µM (active) |
| CC(=O)SC[C@@H](Cc1ccccc1)C(=O)NCC(=O)OCc1ccccc1 | – | 0.316 µM (active) |
| COC(=O)N1CCC2(CCCN(c3ccc(-c4ccccc4)cc3)C2)CC1 | -3.96% (inactive) | – |
| CCOC(=O)c1ccc(NC(=O)C2(c3ccc(OC)cc3)CCOCC2)cc1 | -27.2% (inactive) | – |
| COC(=O)COc1ccc(/C=C2/SC(=O)N(CC(=O)N3CCCC3)C2=O)cc1Br | 14% (inactive) | – |

| SMILES | activity, negative = inhibition | AC50 |
| --- | --- | --- |
| CNC(=S)NNC(=O)c1sccc1OCc1ccc(C)cc1 | -4.42% (inactive) | – |
| Nc1nc(Br)c2ccccc2c1-c1ccc(F)cc1 | -9.97% (inactive) | – |
| COc1ccccc1NC(=S)NCCc1ccccc1 | – | 7.08 µM (active) |
| CN(C)c1nc(N)c(C(=O)N=C(N)N)nc1Cl | -8.15% (inactive) | – |
| COc1cccc(CNC(=O)CCNC(=O)Cn2ccc3ccccc3c2=O)c1 | -19.9% (inactive) | – |
| CC12CCC(C(=O)O)(C/C1=N\O)C2(C)C (stereo not drawn) | 14.5% (inactive) | – |
| CCCC1CCC(c2ccc(C(N)=O)cc2)CC1 (stereo not drawn) | 22.9% (inactive) | – |
| CN(C)CC[C@H](c1ccc(Cl)cc1)c1ccccn1 | – | 31.6 µM (active) |
| Cn1c(=O)c2[nH]c(CSCc3ccccc3)nc2n(C)c1=O | -20.6% [at 11.4 µM] (inactive) | – |
| Cc1cc(C)n(-c2cc(N3CCN(S(=O)(=O)c4ccc(C)c(C)c4)CC3)ccc2[N+](=O)[O-])n1 | – | 0.501 µM (active) |
| O=C(Nc1ccccc1)N1CCSc2cc(Cl)ccc21 | -11.2% (inactive) | – |
| CCNc1ncc2nc(-c3ccc(F)cc3)c(=O)n(C)c2n1 | 0.213% (inactive) | – |
| COc1ccc2cc3cc(C(=O)NCCCN4CCOCC4)oc3nc2c1 | -4.17% (inactive) | – |
| CC(C)c1ccc(C(=O)CC2(O)C(=O)N(CN3CCOCC3)c3ccccc32)cc1 (stereo not drawn) | 17.8% (inactive) | – |
| O=C(CSCc1ccccc1Cl)NNC(=O)c1ccccc1 | 1.46% (inactive) | – |
| O=C(c1cccc(C(F)(F)F)c1)N1CCC(O)(CS(=O)(=O)Cc2ccccc2)CC1 | -13.5% (inactive) | – |
| CN(C)c1ncc2nc(-c3cc(F)cc(F)c3)c(=O)n(Cc3ccc(F)cc3)c2n1 | 10% (inactive) | – |
| O=C(O)[C@H](Cc1c[nH]c2ccccc12)N1C(=O)c2ccccc2C1=O | -2.59% [at 11.4 µM] (inactive) | – |
| Cc1c(C(=O)Nc2ccc(OCc3ccccc3)cc2)cccc1[N+](=O)[O-] | -5.06% (inactive) | – |
| CN(C)CCC=C1c2ccccc2C=Cc2ccccc21 | – | 6.31 µM (active) |
| CCc1cc2c(nc1CC)CCN(CC/C(C)=N/O[C@@H](C)CN1CCCc3nc(C)c(C)cc31)C2 | – | 3.98 µM (active) |
| CC(C)(C)NC[C@@H](O)c1ccc(O)c(CO)n1 | -1.17% [at 11.4 µM] (inactive) | – |
| C=CCN(CC=C)CC(O)Cn1c2ccccc2c2ccccc21 (stereo not drawn) | – | 0.224 µM (active) |
